The source of these data is PubChem BioAssay (NCATS).

Experiment [1] is described as follows: Cell Viability - Mesenchymal (AID 546).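 Also: cells exposed to compound for 40 hours before reading; 0% = DMSO only and -100% = 100 µM tamoxifen.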 As to conditions: mesenchymal cells viability, qHTS; activity change, negative = cytotoxicity: at 91.7 µM (top of the series). The essentials: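 Human renal mesenchymal cells (glomerulus-derived), 1000 cells/well, 5 hr 37 °C pre-incubation; compound 40 hr, 37 °C; CellTiter-Glo, 20 min RT; luminescence; AC50 via Hill equation.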
A general note: In qHTS, concentration-response curves come from the screen itself.

A short description of experiment [2]: Cell Viability - LYMP2-024 (AID 988).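 Also: plate controls were DMSO only for no effect and 92 µM tetraoctylammonium bromide for full effect; nearly all actives have a fitted effect of over 60% in size.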 The essentials: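 Cytotoxicity was taken as a decrease in ATP (CellTiter-Glo luminescence) after 24 hr compound exposure at 37 C of LYMP2-024 lymphoblastoid cells, 2500 cells/well. Concentration-response data were fitted to the Hill equation to give AC50.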
The nature of experiment [3]: Cell Viability - LYMP2-026 (AID 989). Also: % is scaled to controls: 0 for no effect and ±100 for the full control effect; nearly all actives have a fitted effect of over 50% in size. In short, it runs like this: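 Cytotoxicity read as ATP-dependent luminescence (CellTiter-Glo, 30 min room temperature) after 24 h compound treatment at 37 C. LYMP2-026 lymphoblastoid line seeded at 2500 cells/well; AC50 derived by standard Hill equation.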
The target in experiment [4] is Estrogen receptor (Homo sapiens) (UniProt P03372). Put plainly: qHTS assay for small molecule antagonists of estrogen receptor alpha signaling (AID 588513; active = well fitted curve in the direction sought with a large enough effect in the signal ratio, with a control signal flat, not every such curve was filed as active; the % refers to the signal ratio; also: % is scaled to controls: 0 for no effect and ±100 for the full control effect). The essentials:
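Beta-lactamase reporter, antagonist mode, HEK 293 GripTite cells; 0.5nM E2 stimulus, 18 h, 37 C; CCF4 dye 2 h RT; fluorescence. IC50 and efficacy from Hill fits, normalized to E2 and DMSO.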

Experiment [5] shares this target. Put plainly: qHTS assay for small molecule agonists of estrogen receptor alpha signaling (AID 588514; calls by dose curve;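 also: 0% = vehicle only and 100% = reference agonist; nearly all actives have a fitted effect of over 70% in size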). The essentials: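 EC50 and efficacy came from Hill fits of beta-lactamase reporter signal (CCF4 dye, 2 h at room temperature) scaled between DMSO and 20 nM 17-beta-estradiol. Agonist mode: HEK293 ER-alpha-UAS-bla cells in charcoal/dextran-stripped serum medium, 18 h compound exposure at 37 C.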

For experiment [6], the target named is Bile acid receptor (Homo sapiens) (UniProt Q96RI1). Put plainly: qHTS assay for small molecule antagonists of farnesoid X receptor signaling (AID 588526; calls by dose curve; also: % is scaled to controls: 0 for no effect and ±100 for the full control effect). In short, it runs like this:
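Antagonist mode: titrated compounds tested against chenodeoxycholic acid stimulation (normalized to 50 uM CDCA and DMSO) in GeneBLAzer HEK293T cells for 16 h. Beta-lactamase read by CCF4 fluorescence; IC50 from Hill fits.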

Experiment [7] addresses Glucocorticoid receptor (Homo sapiens) (UniProt P04150). Put plainly: qHTS assay for small molecule agonists of glucocorticoid receptor signaling (AID 588532; active = well fitted curve in the direction sought with a large enough effect in the signal ratio, with a control signal flat; the % refers to the signal ratio;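 also: 100% = dexamethasone at 0.1 µM and 0% = DMSO only wells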). The note with it: HeLa MMTV-bla, beta-lactamase ratio, agonist, 18 h; hits give high values; percent of dexamethasone control, DMSO zero. The essentials: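 Cells were plated and rested 3-5 h at 37 C, compounds were added in titration and incubated 18 h, then CCF4 substrate was loaded for 2 h at RT before reading blue/green fluorescence. EC50 came from Hill-equation fitting.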

Experiment [8] addresses Peroxisome proliferator-activated receptor gamma (Homo sapiens) (UniProt P37231). Put plainly: qHTS assay for small molecule antagonists of peroxisome proliferator-activated receptor gamma signaling (AID 588537; active = well fitted inhibition curve with a large enough effect in the signal ratio, with a control signal flat, not every such curve was filed as active; the % refers to the signal ratio;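 also: reporter cells co-stimulated with 50 nM rosiglitazone agonist during compound treatment; % of control where 0% means no effect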). In short, it runs like this:
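Fluorescence at 460 and 530 nm (405 nm excitation) reported beta-lactamase cleavage of CCF4 after 2 h room-temperature loading. HEK293 reporter cells in 1% charcoal/dextran-treated FBS had received compound and rosiglitazone for 16 h.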

The target of experiment [9] is Retinoic acid receptor RXR-alpha (Homo sapiens) (UniProt P19793). Put plainly: qHTS assay for small molecule agonists of retinoid X receptor alpha signaling (AID 588544; calls by dose curve;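 also: 0% = DMSO basal wells and 100% = reference agonist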).
Retinoic acid receptor RXR-alpha (Homo sapiens), sequence (P19793 whole entry, looked up): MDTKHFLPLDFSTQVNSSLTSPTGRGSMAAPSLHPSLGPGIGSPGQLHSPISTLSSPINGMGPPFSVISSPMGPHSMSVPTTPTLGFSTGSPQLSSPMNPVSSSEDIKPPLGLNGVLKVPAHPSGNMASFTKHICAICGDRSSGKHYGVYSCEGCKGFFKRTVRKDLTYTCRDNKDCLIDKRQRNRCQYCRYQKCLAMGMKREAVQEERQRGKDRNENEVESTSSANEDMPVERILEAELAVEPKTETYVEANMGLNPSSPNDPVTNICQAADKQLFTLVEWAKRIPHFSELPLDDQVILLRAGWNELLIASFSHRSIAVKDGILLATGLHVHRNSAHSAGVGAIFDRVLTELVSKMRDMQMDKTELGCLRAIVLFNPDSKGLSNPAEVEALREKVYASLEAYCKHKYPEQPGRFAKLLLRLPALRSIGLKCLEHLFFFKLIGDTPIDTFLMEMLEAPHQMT
Experiment [10] addresses Thyroid hormone receptor beta (Homo sapiens) (UniProt P10828). Put plainly: qHTS assay for small molecule antagonists of thyroid hormone receptor beta signaling (AID 588547; active = well fitted inhibition curve with a large enough effect in the signal ratio, with a control signal flat, not every such curve was filed as active; the % refers to the signal ratio;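 also: cells stimulated with 0.4 nM T3 agonist during compound exposure; % is scaled to controls: 0 for no effect and ±100 for the full control effect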). The note with it: TR-UAS-bla HEK293, beta-lactamase ratio, antagonist mode, 18 h. The essentials: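 TR-UAS-bla GripTite HEK293 cells in 2% charcoal/dextran FBS medium; compounds 0.59 nM to 92 uM with T3 at 0.4nM final, 18 h at 37 C. Beta-lactamase read by CCF4 fluorescence (460/530 nm); Hill fits gave IC50 and efficacy.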

Experiment [11] is described as follows: qHTS assay for small molecule antagonists of the retinoid-related orphan receptor gamma (ROR-gamma) signaling pathway - cell viability counter screen (AID 720652; active = well fitted curve in the direction sought with a large enough effect in the repeat runs; an effect the other way counts as inactive or inconclusive;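 also: CHO reporter cells with doxycycline-induced ROR-gamma expression; compound exposure lasted 16 hr before ATP read; % is scaled to controls: 0 for no effect and ±100 for the full control effect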). In short, it runs like this:
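Cytotoxicity counter screen: intracellular ATP (CellTiter-Glo luminescence) measured in the doxycycline-induced CHO RORE-luciferase reporter line after 16 hr compound exposure at 37 C, 5% CO2.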

Experiment [12] in a line: Cell Viability - LYMP1-003 - Assay at 40 hr (AID 964). Also: % is scaled to controls: 0 for no effect and ±100 for the full control effect; nearly all actives have a fitted effect of over 60% in size. In short, it runs like this:
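Viability is taken as cellular ATP, read by CellTiter-Glo luminescence after 40 h of compound exposure at 37 C. Cells: human lymphoblastoid line LYMP1-003 at 2500/well; AC50 values derived by Hill-equation fitting of concentration-response data.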

Experiment [13] is described as follows: Cell Viability - LYMP2-025 (AID 976).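 Also: plate controls were DMSO only for no effect and tetraoctylammonium bromide control for full effect.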 The essentials: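 Cytotoxicity read as loss of intracellular ATP (luciferase luminescence) after 24 h compound treatment at 37 C. Uses LYMP2-025 lymphoblastoid cells in 1536-well format; Hill-equation modelling gives AC50; tetraoctylammonium bromide as positive control.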
The nature of experiment [14]: Cell Viability - LYMP2-008 (AID 980). Also: % is scaled to controls: 0 for no effect and ±100 for the full control effect; nearly all actives have a fitted effect of over 60% in size. In short, it runs like this: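 Cytotoxicity determined from ATP-dependent luciferase luminescence (CellTiter-Glo) following 24 h compound exposure of human lymphoblastoid LYMP2-008 cells at 37 C. Concentration-response data fitted to the Hill equation to give AC50.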
The target in experiment [15] is Glucocorticoid receptor (Homo sapiens) (UniProt P04150). Put plainly: qHTS assay for small molecule antagonists of glucocorticoid receptor signaling (AID 588533; active = well fitted inhibition curve with a large enough effect in the signal ratio, with a control signal flat, not every such curve was filed as active; the % refers to the signal ratio). In short, it runs like this:
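Antagonist-mode qHTS: compound titrations added to GRE-bla HeLa cells, then dexamethasone 2 nM final; 18 h, 37 C. CCF4 FRET fluorescence normalized to dexamethasone and DMSO; IC50 from Hill fit.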

Experiment [16] is described as follows: Cell Viability - LYMP2-006 (AID 978).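 Also: cells exposed to compound for 24 hours; % is scaled to controls: 0 for no effect and ±100 for the full control effect; nearly all actives have a fitted effect of over 60% in size.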 In short, it runs like this:
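qHTS, 1536-well; 2500 cells/well, 5 hr 37 C; cpd 24 hr 37 C; CellTiter-Glo 30 min RT; luminescence. Tetraoctylammonium bromide pos. ctrl. AC50 via Hill eqn.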

The nature of experiment [17]: Cell Viability - LYMP1-002 - Assay at 40 hr (AID 994). The essentials:
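Cytotoxicity was read as loss of cellular ATP (CellTiter-Glo luminescence) after 40 hr compound exposure at 37 C of 2500 LYMP1-002 lymphoblastoid cells per well. Concentration-response data were fitted with the standard Hill equation to give AC50.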

The target in experiment [18] is Mitogen-activated protein kinase 10 (Mus musculus) (UniProt Q61831). Put plainly: JNK3 AlphaScreen Assay (AID 530; active = well fitted curve in either direction with a large enough effect, not every such curve was filed as active). In short, it runs like this:
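Activity was read by AlphaScreen after JNK3-containing HepG2 lysate (cytokine pre-activated) phosphorylated biotinylated GST-cJun with 10 uM ATP at room temperature. Phospho-Ser73 cJun antibody with Protein-A acceptor beads provided detection.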

Experiment [19] can be described thus: qHTS assay to identify small molecules that stimulate interleukin-8 (IL-8) secretion (AID 651758; active = well fitted activation curve with a large enough effect in the signal ratio; the % refers to the signal ratio; also: potency is read from the fitted curve at half-maximal effect; as to activation: 0% is about no effect). The essentials:
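Compounds are added to THP-1 cells (2000 per well) and left 16 hrs at 37 C. A labeled anti-IL-8 antibody pair is then added, and IL-8 secretion is measured by time-resolved FRET after 1-3 hrs at room temperature.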

Experiment [20] in a line: Cell Viability - LYMP2-023 (AID 975).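 Also: cellular ATP measured by luciferase luminescence as viability proxy; cells exposed to compound for 24 hours at 37 °C; plate controls were DMSO only for no effect and 92 µM tetraoctylammonium bromide control for full effect; nearly all actives have a fitted effect of over 55% in size.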 In short, it runs like this:
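Intracellular ATP, read by CellTiter-Glo luminescence, reports viability after 24 hr compound exposure at 37 C. 2500 lymphoblastoid cells/well (LYMP2-023) seeded 5 hr beforehand; Hill fits give AC50; positive control tetraoctylammonium bromide.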

“And” between values parts separate entries of the source, which are not always exact repeats. Identical values can stand only once. Results filed as inconclusive are left out. Values without a mark were called inactive. The source made the active and inactive calls. Unless noted, calls follow the shape of the dose curve; as a rule, active = well fitted curve in the direction sought with a large enough effect; inconclusive = small, poorly fitted or top-dose-only effect, or another doubt; inactive = no such curve, though single readings can be large; an effect the other way counts as inactive or inconclusive.

Thyroid hormone receptor beta (Homo sapiens), sequence (P10828 whole entry, looked up): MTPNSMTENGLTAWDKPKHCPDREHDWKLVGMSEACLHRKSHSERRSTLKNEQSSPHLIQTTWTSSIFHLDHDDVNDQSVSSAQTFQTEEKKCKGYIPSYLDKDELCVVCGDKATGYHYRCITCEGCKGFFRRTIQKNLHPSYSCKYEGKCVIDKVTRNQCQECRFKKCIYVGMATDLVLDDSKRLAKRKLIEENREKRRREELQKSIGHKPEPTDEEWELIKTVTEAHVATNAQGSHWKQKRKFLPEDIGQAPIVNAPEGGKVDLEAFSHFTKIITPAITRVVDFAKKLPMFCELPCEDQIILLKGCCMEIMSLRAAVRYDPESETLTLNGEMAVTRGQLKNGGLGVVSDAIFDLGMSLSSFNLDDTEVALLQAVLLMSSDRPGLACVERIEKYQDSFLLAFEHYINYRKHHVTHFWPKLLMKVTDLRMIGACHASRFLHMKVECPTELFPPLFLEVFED
Bile acid receptor (Homo sapiens), sequence (Q96RI1 whole entry, looked up): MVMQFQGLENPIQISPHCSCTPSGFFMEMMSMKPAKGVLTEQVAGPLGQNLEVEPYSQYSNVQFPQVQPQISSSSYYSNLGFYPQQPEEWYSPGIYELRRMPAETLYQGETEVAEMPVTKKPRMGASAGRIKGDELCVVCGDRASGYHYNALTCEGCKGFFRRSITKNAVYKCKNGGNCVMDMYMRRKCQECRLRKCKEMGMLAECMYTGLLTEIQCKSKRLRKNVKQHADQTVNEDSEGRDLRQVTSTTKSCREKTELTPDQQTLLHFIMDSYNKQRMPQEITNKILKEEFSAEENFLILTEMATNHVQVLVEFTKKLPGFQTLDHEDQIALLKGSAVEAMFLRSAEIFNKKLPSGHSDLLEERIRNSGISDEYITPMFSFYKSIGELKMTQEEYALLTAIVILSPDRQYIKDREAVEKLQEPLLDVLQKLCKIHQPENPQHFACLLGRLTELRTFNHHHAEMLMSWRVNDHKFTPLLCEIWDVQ
Peroxisome proliferator-activated receptor gamma (Homo sapiens), sequence (P37231 whole entry, looked up): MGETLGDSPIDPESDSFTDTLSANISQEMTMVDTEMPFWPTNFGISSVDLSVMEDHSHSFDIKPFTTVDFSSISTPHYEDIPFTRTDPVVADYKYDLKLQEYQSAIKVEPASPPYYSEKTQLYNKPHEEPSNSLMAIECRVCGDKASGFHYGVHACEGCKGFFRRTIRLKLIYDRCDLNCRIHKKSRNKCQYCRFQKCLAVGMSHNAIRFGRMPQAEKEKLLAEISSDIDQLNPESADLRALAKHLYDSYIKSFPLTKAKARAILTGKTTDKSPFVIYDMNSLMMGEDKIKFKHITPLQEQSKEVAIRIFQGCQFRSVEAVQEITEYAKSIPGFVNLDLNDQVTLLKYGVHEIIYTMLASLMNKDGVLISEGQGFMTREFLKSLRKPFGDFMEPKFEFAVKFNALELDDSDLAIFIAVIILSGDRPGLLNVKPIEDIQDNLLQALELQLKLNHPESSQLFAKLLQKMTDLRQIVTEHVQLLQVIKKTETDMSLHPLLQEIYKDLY
Estrogen receptor (Homo sapiens), sequence (P03372 whole entry, looked up): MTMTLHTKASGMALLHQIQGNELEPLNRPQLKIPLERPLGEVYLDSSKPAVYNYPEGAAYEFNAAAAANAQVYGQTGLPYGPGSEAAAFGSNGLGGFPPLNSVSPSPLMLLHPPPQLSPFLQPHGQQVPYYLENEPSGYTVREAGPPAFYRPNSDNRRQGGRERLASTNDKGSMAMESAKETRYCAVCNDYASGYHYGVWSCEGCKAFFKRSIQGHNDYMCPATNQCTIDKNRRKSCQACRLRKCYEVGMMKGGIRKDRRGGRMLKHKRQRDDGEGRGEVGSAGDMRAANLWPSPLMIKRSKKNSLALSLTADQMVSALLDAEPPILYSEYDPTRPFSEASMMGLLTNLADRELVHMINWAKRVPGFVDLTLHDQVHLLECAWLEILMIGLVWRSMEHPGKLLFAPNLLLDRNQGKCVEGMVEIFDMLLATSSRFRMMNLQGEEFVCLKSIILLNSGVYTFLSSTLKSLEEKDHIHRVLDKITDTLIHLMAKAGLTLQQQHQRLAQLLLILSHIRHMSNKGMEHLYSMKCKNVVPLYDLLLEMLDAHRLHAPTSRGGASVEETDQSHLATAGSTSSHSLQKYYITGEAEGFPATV
Glucocorticoid receptor (Homo sapiens), sequence (P04150 whole entry, looked up): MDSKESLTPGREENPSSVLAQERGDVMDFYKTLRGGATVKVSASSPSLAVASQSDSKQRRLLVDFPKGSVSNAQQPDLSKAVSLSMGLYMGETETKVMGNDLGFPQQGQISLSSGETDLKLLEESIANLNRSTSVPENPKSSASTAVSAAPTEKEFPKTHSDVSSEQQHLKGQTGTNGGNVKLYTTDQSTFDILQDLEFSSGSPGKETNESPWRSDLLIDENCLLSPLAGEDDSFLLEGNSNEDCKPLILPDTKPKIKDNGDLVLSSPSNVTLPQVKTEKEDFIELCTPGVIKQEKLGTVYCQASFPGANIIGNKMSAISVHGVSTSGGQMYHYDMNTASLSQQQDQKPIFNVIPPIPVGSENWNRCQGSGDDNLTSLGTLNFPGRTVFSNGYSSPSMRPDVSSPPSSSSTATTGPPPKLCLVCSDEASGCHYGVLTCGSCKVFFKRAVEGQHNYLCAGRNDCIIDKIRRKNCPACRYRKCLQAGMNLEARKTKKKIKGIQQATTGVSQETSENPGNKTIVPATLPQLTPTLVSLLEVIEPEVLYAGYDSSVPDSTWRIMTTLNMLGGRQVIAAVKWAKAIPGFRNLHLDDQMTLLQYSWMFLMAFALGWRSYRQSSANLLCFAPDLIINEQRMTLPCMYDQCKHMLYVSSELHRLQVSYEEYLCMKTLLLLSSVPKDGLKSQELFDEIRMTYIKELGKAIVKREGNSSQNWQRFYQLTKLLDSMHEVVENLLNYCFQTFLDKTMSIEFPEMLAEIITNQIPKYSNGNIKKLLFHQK

For `CC(C)OCC1CO1` (stereo not given), the Potency result in [1], in experiment [2], in experiment [3], in experiment [5], in experiment [6] and in experiment [8] was “inactive” each time. Further, the Potency entry in experiment [9] and in experiment [11] was “inactive” throughout. The result in [4] was inactive. Further, the activation in experiment [7] was -3.64%. For the same molecule, the activity change % (negative = inhibition) in experiment [10] is 8.25%.

For the molecule `Nc1cc(C(=O)O)c(O)c(S(=O)(=O)O)c1`, the Potency result in experiment [12], in experiment [13], in experiment [14], in [2] and in experiment [15] was “inactive” throughout. Besides, in [7], the activation was 1.03%. Also, the activity change % (negative = inhibition) in experiment [10] is -10.1%.

Take `Brc1ccc(-c2ccccc2)cc1`: the Potency entry in [1], in experiment [12], in experiment [16], in experiment [3], in experiment [17] and in [15] was “inactive” in each case. In addition, the Potency entry in [11] was “inactive”.

In the case of `OCC(CO)(CBr)CBr`, the Potency result in experiment [18], in experiment [12], in experiment [2], in experiment [3], in experiment [17] and in experiment [6] was “inactive” each time. Also, the Potency entry in experiment [15], in [8], in experiment [9] and in experiment [19] was “inactive” each time. For the same molecule, the activity change % (negative = inhibition) in experiment [10] is -10.9% and 7.42%.

For the molecule `CCOC(=O)C1OC1c1ccccc1` (stereo not given), the Potency result in experiment [18], in experiment [1], in [16], in [14], in [2] and in experiment [17] was “inactive” throughout. For the same molecule, the Potency entry in experiment [15], in experiment [8] and in experiment [9] was “inactive” each time. The Potency in experiment [19] was 59.6 µM (active).

On to `COc1cc(-c2ccc(N=C=O)c(OC)c2)ccc1N=C=O`, for which the Potency result in [18], in experiment [1], in [20], in experiment [13], in [16] and in [14] was “inactive” in each case. For the same molecule, the Potency result in experiment [2], in experiment [3], in [17] and in [11] was “inactive” each time.

`CCCCC(CC)COCCCN` (stereo not given): the Potency entry in [18], in experiment [1], in experiment [12], in experiment [20], in experiment [13] and in experiment [16] was “inactive” throughout. Besides, the Potency result in experiment [14], in experiment [2], in [17], in [5], in experiment [6] and in [11] was “inactive” in each case. The outcome in experiment [4] was inactive.

Regarding `CC(=O)OCc1ccc2c(c1)OCO2`, the Potency entry in experiment [18], in experiment [1], in [13], in [17], in experiment [6] and in experiment [15] was “inactive” in each case. The Potency result in experiment [9] and in experiment [19] was “inactive” in each case.

As to `Cc1cc(=O)oc2cc(O)cc(O)c12`, the Potency result in experiment [12], in [16], in experiment [14], in experiment [2], in experiment [3] and in experiment [17] was “inactive” in each case. Besides, the Potency result in experiment [6], in experiment [15] and in [11] was “inactive” each time. In addition, in [4], the call was inactive.

In the case of `O=C(OCc1ccccc1)c1ccccc1O`, the Potency entry in experiment [12], in experiment [20], in experiment [13], in [2], in experiment [5] and in experiment [15] was “inactive” throughout. In addition, the Potency result in experiment [19] was “inactive”. The molecule was classed as inactive in experiment [4]. Moreover, in [7], the activation is -2.46% and -9.77%. Further, in [10], the activity change % (negative = inhibition) was -8.64%.

In the case of `CC(=O)OC(C(=O)c1ccccc1)c1ccccc1` (stereo not given), the Potency entry in [12], in experiment [16], in experiment [2], in experiment [3], in experiment [5] and in [6] was “inactive” each time. The Potency result in experiment [15], in experiment [8], in [9] and in experiment [19] was “inactive” each time. For the same molecule, the molecule was classed as inactive in experiment [4]. Besides, in [7], the activation is 8.92%. Further, the activity change % (negative = inhibition) in experiment [10] was 4.95%.
